# From PubChem BioAssay (EPA / NIEHS)
# Active and inactive are the calls of the source. How the source made its calls: active means hit-call score of the fitted dose curve at least 0.9, where 1 is the maximum; inactive means score below 0.9.
# How the values were obtained:
# [1] = BSK_CASM3C_SRB: Viability Assessment in the BioMAP Diversity Plus: CASM3C Assay (AID 2283050); conditions: primary human coronary artery smooth muscle cells;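 further: cells exposed to compound for 24 h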
# [2] = read-out: Thrombomodulin, THBD (gene 7056); experiment: BSK_CASM3C_Thrombomodulin: BioMAP Diversity Plus: CASM3C Assay for Thrombomodulin Biomarker Activity (AID 2283051); conditions: primary human coronary artery smooth muscle cells; actives raise or lower the signal;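 further: thrombomodulin protein level measured by ELISA 24 h after dosing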
# [3] = read-out: Tissue Factor, F3 (gene 2152); experiment: BSK_CASM3C_TissueFactor: BioMAP Diversity Plus: CASM3C Assay for Tissue Factor Biomarker Activity (AID 2283052); conditions: primary human coronary artery smooth muscle cells; actives raise or lower the signal;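 further: cell surface tissue factor protein level read by ELISA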
# [4] = read-out: Interferon-gamma inducible Protein 10 (IP10), CXCL10 (gene 3627); experiment: BSK_hDFCGF_IP10: BioMAP Diversity Plus: hDFCGF Assay for Interferon-gamma inducible Protein 10 (IP10) Biomarker Activity (AID 2283053); conditions: primary human foreskin fibroblasts; actives raise or lower the signal
# Procedure, shortened: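 IP-10 levels, quantified by ELISA, are taken from human foreskin fibroblast cultures 24 h after chemical treatment, with DMSO serving as negative control and baseline for bidirectional analysis.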
# [5] = read-out: Urokinase-type plasminogen activator receptor (uPAR), PLAUR (gene 5329); experiment: BSK_CASM3C_uPAR: BioMAP Diversity Plus: CASM3C Assay for Urokinase-type plasminogen activator receptor (uPAR) Biomarker Activity (AID 2283054); conditions: primary human coronary artery smooth muscle cells; actives raise or lower the signal;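 further: cell-surface uPAR protein level quantified by ELISA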
# [6] = read-out: Vascular cell adhesion molecule 1 (VCAM1), VCAM1 (gene 7412); experiment: BSK_CASM3C_VCAM1: BioMAP Diversity Plus: CASM3C Assay for Vascular cell adhesion molecule 1 (VCAM1) Biomarker Activity (AID 2283055); conditions: primary human coronary artery smooth muscle cells; actives raise or lower the signal;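 further: VCAM-1 protein level quantified by ELISA on the cells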
# [7] = read-out: Collagen III, COL3A1 (gene 1281); experiment: BSK_hDFCGF_CollagenIII: BioMAP Diversity Plus: hDFCGF Assay for Collagen III Biomarker Activity (AID 2283056); conditions: primary human foreskin fibroblasts; actives raise or lower the signal
# Procedure, shortened: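 Human foreskin fibroblast primary cultures sampled 24 h after dosing; Collagen III quantified by ELISA. Signal fitted bidirectionally against DMSO baseline.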
# [8] = read-out: Epidermal growth factor receptor (EGFR), EGFR (gene 1956); experiment: BSK_hDFCGF_EGFR: BioMAP Diversity Plus: hDFCGF Assay for Epidermal growth factor receptor (EGFR) Biomarker Activity (AID 2283057); conditions: primary human foreskin fibroblasts; actives raise or lower the signal
# Procedure, shortened: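 Measured by ELISA: EGFR levels on primary human foreskin fibroblasts 24 h after chemical treatment, analysed relative to DMSO with bidirectional fitting.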
# [9] = read-out: Interleukin-8 (IL8), CXCL8 (gene 3576); experiment: BSK_hDFCGF_IL8: BioMAP Diversity Plus: hDFCGF Assay for Interleukin-8 (IL8) Biomarker Activity (AID 2283058); conditions: primary human foreskin fibroblasts; actives raise or lower the signal
# Procedure, shortened: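 Primary human foreskin fibroblasts (hDFCGF system) dosed with chemical; IL-8 measured by ELISA 24 hours later. Bidirectional curve fitting relative to DMSO baseline; cytotoxicity tracked in parallel cultures by SRB total protein staining.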
# [10] = BSK_hDFCGF_Proliferation: Cell Proliferation Assessment in the BioMAP Diversity Plus: hDFCGF Assay (AID 2283059); conditions: primary human foreskin fibroblasts;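 further: curves fitted for both rise and fall of signal versus DMSO baseline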
# Procedure, shortened: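 Primary human foreskin fibroblasts, sub-confluent; […]; 10% TCA fix, 0.1% SRB stain, A560 total protein. Gain/loss fitted bidirectionally vs DMSO control.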
smiles,measurement,setting,value
C=CC(=O)OCC(CC)(COC(=O)C=C)COC(=O)C=C,AC50,[1],2.21 µM (active)
same,outcome,[2],inactive
same,AC50,[3],0.847 µM (active)
same,AC50,[4],1.71 µM (active)
same,AC50,[5],1.97 µM (active)
same,AC50,[6],1.65 µM (active)
same,AC50,[7],1.03 µM (active)
same,AC50,[8],1.59 µM (active)
same,AC50,[9],3.17 µM (active)
same,AC50,[10],0.795 µM (active)
CCOP(=S)(OCC)SCSCC,outcome,[1],inactive
same,outcome,[2],inactive
same,outcome,[3],inactive
same,outcome,[4],inactive
same,outcome,[5],inactive
same,outcome,[6],inactive
same,outcome,[7],inactive
same,outcome,[9],inactive
same,outcome,[10],inactive
ClC1=C(Cl)C2(Cl)C3C(Cl)C(Cl)CC3C1(Cl)C2(Cl)Cl (stereo unspecified),AC50,[1],33.9 µM (active)
same,AC50,[2],24.1 µM (active)
same,outcome,[3],inactive
same,AC50,[4],7.58 µM (active)
same,outcome,[5],inactive
same,AC50,[6],25.4 µM (active)
same,AC50,[7],6.06 µM (active)
same,outcome,[8],inactive
same,AC50,[9],10.8 µM (active)
same,AC50,[10],6.97 µM (active)
CCCCOCCOP(=O)(OCCOCCCC)OCCOCCCC,outcome,[1],inactive
same,outcome,[2],inactive
same,AC50,[3],1.99 µM (active)
same,outcome,[4],inactive
same,outcome,[5],inactive
same,AC50,[6],0.016 µM (active)
same,AC50,[7],0.016 µM (active)
same,outcome,[9],inactive
same,outcome,[10],inactive
CCCCc1ccccc1,outcome,[1],inactive
same,outcome,[2],inactive
same,outcome,[3],inactive
same,outcome,[4],inactive
same,outcome,[5],inactive
same,outcome,[6],inactive
same,outcome,[7],inactive
same,outcome,[9],inactive
same,outcome,[10],inactive
NC(=O)C(F)(F)C(F)(F)F,outcome,[1],inactive
same,outcome,[2],inactive
same,outcome,[3],inactive
same,outcome,[4],inactive
same,outcome,[5],inactive
same,outcome,[6],inactive
same,outcome,[7],inactive
same,outcome,[8],inactive
same,outcome,[9],inactive
same,outcome,[10],inactive
CSC(C)(C)C=NO,outcome,[1],inactive
same,outcome,[2],inactive
same,outcome,[3],inactive
same,outcome,[4],inactive
same,outcome,[5],inactive
same,outcome,[6],inactive
same,outcome,[7],inactive
same,outcome,[9],inactive
same,outcome,[10],inactive
CCC(C)(C)c1ccc(O)cc1,outcome,[1],inactive
same,outcome,[2],inactive
same,outcome,[3],inactive
same,outcome,[4],inactive
same,outcome,[5],inactive
same,outcome,[6],inactive
same,outcome,[7],inactive
same,outcome,[8],inactive
same,outcome,[9],inactive
same,outcome,[10],inactive
c1ccc2c(c1)Nc1ccccc1S2,outcome,[1],inactive
same,AC50,[2],0.542 µM (active)
same,outcome,[3],inactive
same,AC50,[4],20 µM (active)
same,outcome,[5],inactive
same,outcome,[6],inactive
same,outcome,[7],inactive
same,outcome,[8],inactive
same,outcome,[9],inactive
same,AC50,[10],30.4 µM (active)
CCOP(=S)(OCC)SCS(=O)(=O)CC,outcome,[1],inactive
same,outcome,[2],inactive
same,outcome,[3],inactive
same,outcome,[4],inactive
same,outcome,[5],inactive
same,outcome,[6],inactive
same,outcome,[7],inactive
same,outcome,[8],inactive
same,outcome,[9],inactive
same,outcome,[10],inactive
CCCCCCCc1ccc(O)cc1,AC50,[1],39 µM (active)
same,outcome,[2],inactive
same,outcome,[3],inactive
same,AC50,[4],22.6 µM (active)
same,AC50,[5],38 µM (active)
same,AC50,[6],28.5 µM (active)
same,AC50,[7],15.5 µM (active)
same,outcome,[8],inactive
same,AC50,[9],35.1 µM (active)
same,AC50,[10],13.5 µM (active)
Nc1cc2c3c(c1)C(c1ccccc1)=N[C@@H](NC(=O)c1cccnc1)C(=O)N3CC2,outcome,[1],inactive
same,outcome,[2],inactive
same,outcome,[3],inactive
same,outcome,[4],inactive
same,outcome,[5],inactive
same,outcome,[6],inactive
same,outcome,[7],inactive
same,outcome,[8],inactive
same,outcome,[9],inactive
same,outcome,[10],inactive
O=P(OCC(Br)CBr)(OCC(Br)CBr)OCC(Br)CBr (stereo unspecified),outcome,[1],inactive
same,outcome,[2],inactive
same,outcome,[3],inactive
same,outcome,[4],inactive
same,outcome,[5],inactive
same,outcome,[6],inactive
same,outcome,[7],inactive
same,outcome,[9],inactive
same,outcome,[10],inactive
CCOP(=S)(Oc1ccc([N+](=O)[O-])cc1)c1ccccc1 (stereo unspecified),outcome,[8],inactive
